{"source": "PubChem BioAssay AID1458", "about": "(National Center for Advancing Translational Sciences (NCATS), 2008)", "note": "The whole screen tested about 210,000 compounds, of which about 5,900 (2.8%) were called active. Roughly 5% stayed inconclusive and do not appear here. Calls come from the whole dose curve; as a rule, active = well fitted activation curve with a large enough effect; inconclusive = small, poorly fitted or top-dose-only effect; inactive = no such curve, though single readings can be large or run the other way. What follows is part of a selection rich in actives, with near analogues and random picks from the rest. A call without a number means that no potency is given here. Potency is the fitted concentration of half-maximal effect."}
{"assay": "qHTS Assay for Enhancers of SMN2 Splice Variant Expression; note: nearly all actives have a fitted effect of over 55% in size", "conditions": "HEK293 SMN2-luciferase splicing reporter, luminescence, 30-36 h; series mostly up to 46.1 µM", "method_in_brief": "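HEK293 cells carry an SMN2 minigene-luciferase reporter in which exon 7 inclusion puts luciferase in frame. Cells were seeded at 2000 cells/well, attached for 10-12 hours, then exposed to compounds for 30-36 hours at 37C before ONE-Glo luminescence.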"}
{"smiles": "CCOc1ccc(-c2nnc(-c3ccco3)o2)cc1", "Potency": "1.12 µM (active)"}
{"smiles": "Cn1c(-c2ccco2)nc2cc3ccccc3cc21", "Potency": "2.51 µM (active)"}
{"smiles": "Cc1csc(SCC(=O)Nc2sccc2C#N)n1", "Potency": "12.6 µM (active)"}
{"smiles": "COc1cc(OC)cc(C(=O)Nc2c(C(=O)Nc3ccc(F)cc3)oc3ccccc23)c1", "Potency": "inactive"}
{"smiles": "FC(F)(F)c1cnc(Oc2ccccc2-c2nnc(-c3ccc(Cl)cc3)o2)c(Cl)c1", "Potency": "inactive"}
{"smiles": "COc1ccc(OCC(=O)Nc2nnc(-c3ccco3)s2)cc1", "Potency": "inactive"}
{"smiles": "Cc1ccc(-c2nn(CCC(=O)Nc3ccc(OC(F)(F)F)cc3)c(=O)c3ccccc23)cc1", "Potency": "inactive"}
{"smiles": "COc1ccc(N(C)C(=O)C2CCN(S(=O)(=O)c3cc(Br)cc4c3N(C(C)=O)CC4)CC2)cc1", "Potency": "inactive"}
{"smiles": "COc1ccc(S(=O)(=O)Nc2cc3c(C(=O)OC(C)C)c(C)oc3c3ccccc23)cc1", "Potency": "inactive"}
{"smiles": "C=CC(C1=CC(=O)C=CC1=O)c1ccc(O)cc1", "note": "(centres undefined)", "Potency": "inactive"}
{"smiles": "Cc1c(NC(=O)Nc2ccc(F)c(Cl)c2)c(=O)n(-c2ccccc2)n1C", "Potency": "inactive"}
{"smiles": "CCOC(=O)c1ccc(NC(=O)CCn2c(=O)oc3ccccc32)cc1", "Potency": "inactive"}
{"smiles": "COc1ccc(C(=O)Nc2ccc(F)cc2F)cc1", "Potency": "10 µM (active)"}
{"smiles": "CC(=O)c1sc(N/N=C\\c2ccc(C)cc2)nc1C", "Potency": "10 µM (active)"}
{"smiles": "COC(=O)c1cn(-c2ccccc2)nc1-c1cccnc1", "Potency": "inactive"}
{"smiles": "COc1ccc(NC(=O)CSc2nc(C)cs2)cc1", "Potency": "inactive"}
{"smiles": "Cc1ccc(-n2nc(CO)c(C(=O)NCCc3ccccc3)n2)cc1", "Potency": "inactive"}
{"smiles": "Cc1ccnc(NC(=O)CCCOc2ccccc2)c1", "Potency": "inactive"}
{"smiles": "Cc1c(CNC2CCCCC2)c(C(=O)O)c(C)n1Cc1cccc(Cl)c1", "Potency": "inactive"}
{"smiles": "Cc1cccc(C)c1Nc1nnc(SCC(=O)Nc2sccc2C#N)s1", "Potency": "inactive"}
{"smiles": "CS(=O)(=O)n1nc(-c2ccccc2)nc1NCc1ccco1", "Potency": "inactive"}
{"smiles": "COc1ccc(CNC(=O)Cn2nnc(-c3ccc(S(C)(=O)=O)cc3)n2)cc1", "Potency": "inactive"}
{"smiles": "Cc1cc(Nc2ccccc2)n(CCC#N)n1", "Potency": "inactive"}
{"smiles": "c1ccc(Nc2nc(-c3ccncc3)cs2)nc1", "Potency": "12.6 µM (active)"}
{"smiles": "O=C(NC1(C(F)(F)F)N=C(c2ccccc2)N(C2CCCCC2)C1=O)c1ccccc1F", "note": "(centres undefined)", "Potency": "inactive"}
{"smiles": "COc1ccc(-c2nc3nc(C)cc(C)n3c2Nc2c(C)cccc2C)cc1", "Potency": "inactive"}
{"smiles": "COCC(=O)N=Nc1c(O)[nH]c2ccccc12", "Potency": "inactive"}
{"smiles": "Cc1cccc(-c2nnc(SCC(=O)N3CCCc4ccccc43)o2)c1", "Potency": "inactive"}
{"smiles": "CCN(CC)S(=O)(=O)c1ccc2c(c1)c(=O)c(C(=O)N1CCN(c3cccc(Cl)c3)CC1)cn2C", "Potency": "inactive"}
{"smiles": "CCc1nnc(NC(=O)c2c(O)c3c([nH]c2=O)CCCC3)s1", "Potency": "14.1 µM (active)"}
{"smiles": "COC(=O)CCC(=O)N1CCCC(CO)(Cc2ccccc2)C1", "note": "(centres undefined)", "Potency": "14.1 µM (active)"}
{"smiles": "Cc1cnc(C(=O)OCC(=O)N2CCc3ccccc32)cn1", "Potency": "inactive"}
{"smiles": "Cc1cc2nn(-c3ccc(Cl)cc3)nc2cc1NC(=O)C(C)C", "Potency": "inactive"}
{"smiles": "O=C(CSc1ccccc1)Nc1ccc(NC(=O)c2ccco2)cc1", "Potency": "inactive"}
{"smiles": "CCN1CCN(Cc2c(O)ccc3oc(C)c(C(=O)Nc4ccc(C)cc4C)c23)CC1", "Potency": "inactive"}
{"smiles": "Cc1ccc(C(C(=O)NCc2ccco2)N(CC2CCCO2)C(=O)Cn2nnc3ccccc32)cc1", "note": "(centres undefined)", "Potency": "inactive"}
{"smiles": "COc1cc(OC)cc(C(=O)OCC(=O)Nc2ccc(F)cc2F)c1", "Potency": "inactive"}
{"smiles": "N#Cc1ccc(OCc2nnc(-c3ccc([N+](=O)[O-])cc3)o2)cc1", "Potency": "inactive"}
{"smiles": "NCCC(=O)c1ccccc1N", "Potency": "inactive"}
{"smiles": "COc1ccc(C(=O)n2nc(-c3ccc(C)cc3)nc2N)cc1OC", "Potency": "inactive"}
{"smiles": "COc1ccc(N2CCN(c3cc(C)nc4nncn34)CC2)cc1", "Potency": "inactive"}
{"smiles": "CCn1cc(C(=O)N(C)Cc2ccccc2)c(=O)c2cc(S(=O)(=O)N3CCCCCC3)ccc21", "Potency": "inactive"}
{"smiles": "O=C1C(C=NCC2CCCO2)=C(O)c2ccccc21", "note": "(centres undefined)", "Potency": "11.2 µM (active)"}
{"smiles": "Brc1cccc(-c2nnn3c2nc(NC2CCCCC2)c2ccccc23)c1", "Potency": "inactive"}
{"smiles": "CNc1nc(Nc2ccc(C)c(Cl)c2)nc(N)c1[N+](=O)[O-]", "Potency": "11.2 µM (active)"}
{"smiles": "CCc1nnc(NC(=O)c2cccs2)s1", "Potency": "inactive"}
{"smiles": "Cn1c(=O)c2c(nc(Oc3ccc(C#N)cc3)n2Cc2ccc(Cl)cc2Cl)n(C)c1=O", "Potency": "inactive"}
{"smiles": "CSc1ncc(Cl)c(C(=O)Nc2ccc(S(=O)(=O)N3CCCC(C)C3)cc2)n1", "note": "(centres undefined)", "Potency": "inactive"}
{"smiles": "Cc1ccc(-c2nn(CCC(=O)Nc3ccc(Cl)c(Cl)c3)c(=O)c3ccccc23)cc1", "Potency": "inactive"}
{"smiles": "O=C(CCN1C(=O)c2ccncc2C1=O)Nc1ccc2c(c1)OCCO2", "Potency": "inactive"}
{"smiles": "Cc1ccnc(Nc2nc3ccccc3s2)n1", "Potency": "3.55 µM (active)"}
{"smiles": "COC(=O)c1c(NC(=O)c2cc(=O)c3c(C)cc(C)cc3o2)sc2c1CCCC2", "Potency": "inactive"}
{"smiles": "Cc1ccc2nc(-c3cccc(Br)c3)cc(C(=O)Nn3cnnc3)c2c1", "Potency": "12.6 µM (active)"}
{"smiles": "CCn1c(SCc2ccccc2)nc2c(c1=O)SCC2", "Potency": "inactive"}
{"smiles": "O=C(Nc1ccc2c(c1)OCO2)c1ccc(N2C(=O)c3ccccc3C2=O)cc1", "Potency": "inactive"}
{"smiles": "CCOc1ccc(C2C(C(=O)Nc3ccc(Cl)cc3)=C(C)Nc3nc(C(F)(F)F)nn32)cc1", "note": "(centres undefined)", "Potency": "inactive"}
{"smiles": "COc1cccc(CNC(=O)c2ccc3c(Cl)c4c(nc3c2)CCCC4)c1", "Potency": "inactive"}
{"smiles": "Cc1nc2nc(SCC(=O)N(Cc3ccccc3)C(C)C)nn2c(C)c1Cc1ccccc1Cl", "Potency": "inactive"}
{"smiles": "COc1cccc(C(=O)Nc2cc3c(cc2Br)OCCCO3)c1", "Potency": "10 µM (active)"}
{"smiles": "CCOc1ccccc1CNCc1c(C(=O)O)c(C)n(Cc2ccc(C)cc2)c1C", "Potency": "inactive"}
{"smiles": "COCCNC(=O)CSc1nc(-c2ccccc2)[nH]c1-c1ccc(C)cc1", "Potency": "inactive"}
{"smiles": "CCOc1ccc(C(=O)c2cn(Cc3ccc(F)cc3)c3ccc(F)cc3c2=O)cc1", "Potency": "inactive"}
{"smiles": "CCCc1cc(=O)n2[nH]c(NCc3ccc(CC)cc3)nc2n1", "Potency": "inactive"}
{"smiles": "O=C(Nc1ccc(OC(F)(F)F)cc1)c1cc2c(=O)n3ccccc3nc2s1", "Potency": "inactive"}
